27 compounds from the supplement of paper PMC10037445 can be followed below.

Whole data set: some 2,900 compounds, median “NF-kB SEAP reporter activity, fold change vs agonist alone” near 0.99, cut for the highest 2% near 2.6. The sample holds the highest values, similar compounds and a random draw of the others, so the mix is not that of the screen.

For experiment [1], the system named is RAW-Dual. Put plainly: NF-kB SEAP reporter activity, fold change vs agonist alone; higher = enhanced NF-kB activity. A digest of the protocol: (§1)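 Supernatant from RAW-Dual macrophages was read after 20 hours for IRF by QuantiLuc luminescence and for NF-κB by QuantiBlue absorbance at 620 nm. The cells (50,000 cells/well in DMEM, 384-well plates, 37 °C, 5% CO2) had received 50 nL of library stock by pin tool and, 1 h later, a PRR agonist. Reporter activity is expressed relative to agonist-alone wells as fold change, and wells were flagged cytotoxic if IncuCyte confluency was under 70% of agonist controls in both mask sets.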

The subject of experiment [2] is RAW-Dual. Put plainly: NF-kB SEAP reporter activity, fold change vs agonist alone; cytotoxicity flag (confluency mask): not cytotoxic; higher = enhanced NF-kB activity. A digest of the protocol:
as §1

Experiment [3] has as its system RAW-Dual. The experiment can be described thus: NF-kB SEAP reporter activity, fold change vs agonist alone; cytotoxicity flag (confluency mask): cytotoxic (confluency <70% of control); higher = enhanced NF-kB activity. The essentials: as §1
Setting [4] is: library stock concentration (final ~1000-fold dilution): 10 mM, cytotoxicity flag (confluency mask): not cytotoxic, agonist: MPLA (TLR4) […].
Setting [5] is: agonist: ODN 1826 (TLR9) 0.5 ug/mL.
Setting [6] is: agonist: Pam2CSK4 (TLR2/6) 0.1 ug/mL.
The mark [7] stands for this setting: agonist: Pam3CSK4 (TLR2/1) 0.1 ug/mL.
Where [8] appears, read: library stock concentration (final ~1000-fold dilution): 10 mM, cytotoxicity flag (confluency mask): not cytotoxic, agonist: Imiquimod (TLR7) […].

Regarding `COCCc1ccc(OCC(O)CNC(C)C)cc1.COCCc1ccc(OCC(O)CNC(C)C)cc1.O=C(O)CCC(=O)O` (stereo not given), the “NF-kB SEAP reporter activity” value in the experiment with RAW-Dual [1] (setting [4]) was found to be 1.03.
For `COCCc1ccc(OCC(O)CNC(C)C)cc1.COCCc1ccc(OCC(O)CNC(C)C)cc1.O=C(O)CCC(=O)O` (stereo not given) (library stock concentration (final ~1000-fold dilution): 10 mM), the “NF-kB SEAP reporter activity” value with RAW-Dual [2] (agonist: LPS (TLR4) 0.1 ug/mL) stood at 1.32; in the experiment with RAW-Dual [2] (setting [5]), 0.801; in the experiment with RAW-Dual [2] (setting [6]), 0.839; in the experiment with RAW-Dual [2] (setting [7]) it was 0.868.
For `NC1(C(=O)NC(CCO)c2ccc(Cl)cc2)CCN(c2ncnc3[nH]ccc23)CC1` (stereo not given) (library stock concentration (final ~1000-fold dilution): 10 mM), in that order: 0.9, 1.06, 0.974 and 0.723.
`NC1(C(=O)NC(CCO)c2ccc(Cl)cc2)CCN(c2ncnc3[nH]ccc23)CC1` (stereo not given): the “NF-kB SEAP reporter activity” value amounted to 0.829 in the experiment on RAW-Dual [1] (setting [8]) and 0.793 with RAW-Dual [1] (setting [4]).
Turning to `O=C1N=C(O)CN1N=Cc1ccc(-c2ccc([N+](=O)[O-])cc2)o1`, in the experiment with RAW-Dual [1] (setting [4]), the “NF-kB SEAP reporter activity” value is 1.03.
Take `O=C1N=C(O)CN1N=Cc1ccc(-c2ccc([N+](=O)[O-])cc2)o1` (library stock concentration (final ~1000-fold dilution): 10 mM): the “NF-kB SEAP reporter activity” value in the experiment on RAW-Dual [2] (agonist: LPS (TLR4) 0.1 ug/mL) was found to be 1.06; with RAW-Dual [2] (setting [5]) it was 0.843; in the experiment on RAW-Dual [2] (setting [6]) it was 0.877; in the experiment on RAW-Dual [2] (setting [7]), 0.756.
As for `COC(=O)Nc1ccc(-c2nc(N3CCOCC3)c3cnn(C4CCN(C(=O)OC)CC4)c3n2)cc1`, the results for the “NF-kB SEAP reporter activity” value in the experiment with RAW-Dual [1] (setting [8]) and in the experiment on RAW-Dual [1] (setting [4]) were 0.976 and 0.895, respectively.
For `c1cncc(CN2CCC(n3ncc4c(N5CCOCC5)nc(-c5ccc6[nH]ccc6c5)nc43)CC2)c1`, in that order: 0.96 and 0.899.
`c1cncc(CN2CCC(n3ncc4c(N5CCOCC5)nc(-c5ccc6[nH]ccc6c5)nc43)CC2)c1` (library stock concentration (final ~1000-fold dilution): 10 mM): the “NF-kB SEAP reporter activity” value in the experiment on RAW-Dual [2] (agonist: LPS (TLR4) 0.1 ug/mL) was 2.91; in the experiment with RAW-Dual [2] (setting [5]), 0.951; with RAW-Dual [2] (setting [6]), 1.44; with RAW-Dual [2] (setting [7]), 0.777.
Take `CN1CCN(Cc2ccc(-c3cnc4[nH]cc(-c5ccc6[nH]ccc6c5)c4c3)cc2)CC1`: the results for the “NF-kB SEAP reporter activity” value in the experiment with RAW-Dual [1] (setting [8]) and in the experiment on RAW-Dual [1] (setting [4]) were 0.132 and 0.242, respectively.
Consider `COC(=O)Nc1ccc(-c2nc(N3CCOCC3)c3cnn(C4CCN(C(=O)OC)CC4)c3n2)cc1` (library stock concentration (final ~1000-fold dilution): 10 mM), for which the “NF-kB SEAP reporter activity” value with RAW-Dual [2] (agonist: LPS (TLR4) 0.1 ug/mL) was found to be 0.888; with RAW-Dual [2] (setting [5]) it was 0.912; in the experiment with RAW-Dual [2] (setting [6]), 0.867; with RAW-Dual [2] (setting [7]), 0.873.
With `CN1CCN(Cc2ccc(-c3cnc4[nH]cc(-c5ccc6[nH]ccc6c5)c4c3)cc2)CC1` (library stock concentration (final ~1000-fold dilution): 10 mM), the “NF-kB SEAP reporter activity” value in the experiment on RAW-Dual [2] (agonist: LPS (TLR4) 0.1 ug/mL) was found to be 0.216; with RAW-Dual [2] (setting [5]), 0.181; in the experiment on RAW-Dual [2] (setting [6]), 0.0629; in the experiment on RAW-Dual [2] (setting [7]), 0.138.
For `Cc1cnc(NC(=O)Nc2cc(Br)c(C)cc2OCC2CNCCO2)cn1` (stereo not given) (library stock concentration (final ~1000-fold dilution): 10 mM), in that order: 0.68, 0.903, 0.51 and 0.818.
For the compound `Cc1cnc(NC(=O)Nc2cc(Br)c(C)cc2OCC2CNCCO2)cn1` (stereo not given), the “NF-kB SEAP reporter activity” value in the experiment on RAW-Dual [1] (setting [8]) was found to be 0.872; with RAW-Dual [1] (setting [4]), 0.946.
Take `CCC(N)CNc1ccnc(-c2cc(-c3cnn(C)c3)ccc2O)n1.Cl.Cl` (stereo not given) (library stock concentration (final ~1000-fold dilution): 10 mM): the “NF-kB SEAP reporter activity” value in the experiment with RAW-Dual [3] (agonist: LPS (TLR4) 0.1 ug/mL) came out at 0.267; in the experiment on RAW-Dual [3] (setting [5]), 0.195; with RAW-Dual [3] (setting [6]), 0.0684; with RAW-Dual [3] (setting [7]) it was 0.127.
With `CCC(N)CNc1ccnc(-c2cc(-c3cnn(C)c3)ccc2O)n1.Cl.Cl` (stereo not given), the “NF-kB SEAP reporter activity” value was found to be 0.144 in the experiment with RAW-Dual [1] (library stock concentration (final ~1000-fold dilution): 10 mM, cytotoxicity flag (confluency mask): cytotoxic (confluency <70% of control), agonist: Imiquimod (TLR7) […]) and 0.254 in the experiment with RAW-Dual [1] (library stock concentration (final ~1000-fold dilution): 10 mM, cytotoxicity flag (confluency mask): cytotoxic (confluency <70% of control), agonist: MPLA (TLR4) […]).
`N=C(N)NCCCCC1NC(=O)CCSSCC(C(N)=O)NC(=O)C2CCCN2C(=O)C(Cc2c[nH]c3ccccc23)NC(=O)C(CC(=O)O)NC(=O)CNC1=O` (stereo not given): the “NF-kB SEAP reporter activity” value amounted to 0.957 with RAW-Dual [1] (library stock concentration (final ~1000-fold dilution): 10 mM water, cytotoxicity flag (confluency mask): not cytotoxic, agonist: Imiquimod (TLR7) […]) and 1.11 in the experiment with RAW-Dual [1] (library stock concentration (final ~1000-fold dilution): 10 mM water, cytotoxicity flag (confluency mask): not cytotoxic, agonist: MPLA (TLR4) […]).
For the compound `N=C(N)NCCCCC1NC(=O)CCSSCC(C(N)=O)NC(=O)C2CCCN2C(=O)C(Cc2c[nH]c3ccccc23)NC(=O)C(CC(=O)O)NC(=O)CNC1=O` (stereo not given) (library stock concentration (final ~1000-fold dilution): 10 mM water), the “NF-kB SEAP reporter activity” value came out at 1.2 in the experiment on RAW-Dual [2] (agonist: LPS (TLR4) 0.1 ug/mL), 1.15 with RAW-Dual [2] (setting [5]), 1.24 with RAW-Dual [2] (setting [6]) and 1.06 in the experiment on RAW-Dual [2] (setting [7]).
On to `O=c1cc(N2CCOCC2)oc2c(-c3ccc4c(c3)OCCO4)csc12`, for which the figures for the “NF-kB SEAP reporter activity” value in the experiment on RAW-Dual [1] (setting [8]) and with RAW-Dual [1] (setting [4]) were 1.57 and 2.36, respectively.
As to `O=c1cc(N2CCOCC2)oc2c(-c3ccc4c(c3)OCCO4)csc12` (library stock concentration (final ~1000-fold dilution): 10 mM), the “NF-kB SEAP reporter activity” value with RAW-Dual [2] (agonist: LPS (TLR4) 0.1 ug/mL) stood at 6.86; in the experiment on RAW-Dual [2] (setting [5]) it was 2.26; in the experiment on RAW-Dual [2] (setting [6]) it was 0.957; in the experiment with RAW-Dual [2] (setting [7]), 2.84.
For `CC(Nc1cc(F)cc(F)c1)c1cc(C(=O)N(C)C)cc2c(=O)cc(N3CCOCC3)oc12` (stereo not given) (library stock concentration (final ~1000-fold dilution): 10 mM), in that order: 1.67, 1.01, 1.02 and 1.13.
For the compound `CC(Nc1cc(F)cc(F)c1)c1cc(C(=O)N(C)C)cc2c(=O)cc(N3CCOCC3)oc12` (stereo not given), the results for the “NF-kB SEAP reporter activity” value with RAW-Dual [1] (setting [8]) and in the experiment on RAW-Dual [1] (setting [4]) were 0.569 and 1.21, respectively.
As to `CNC(C)C(=O)NC(C(=O)N1CCCC1C(=O)Nc1snnc1-c1ccccc1)C1CCCCC1` (stereo not given) (library stock concentration (final ~1000-fold dilution): 10 mM), the “NF-kB SEAP reporter activity” value in the experiment with RAW-Dual [2] (agonist: LPS (TLR4) 0.1 ug/mL) worked out at 0.612; with RAW-Dual [2] (setting [5]), 0.875; in the experiment with RAW-Dual [2] (setting [6]), 0.972; in the experiment with RAW-Dual [2] (setting [7]) it was 0.8.
Regarding `CNC(C)C(=O)NC(C(=O)N1CCCC1C(=O)Nc1snnc1-c1ccccc1)C1CCCCC1` (stereo not given), the “NF-kB SEAP reporter activity” value in the experiment with RAW-Dual [1] (setting [8]) worked out at 0.887; with RAW-Dual [1] (setting [4]) it was 0.824.
Turning to `O=C(Nc1ccccc1C(=O)O)c1cc(S(=O)(=O)c2ccccc2)ccc1Cl` (library stock concentration (final ~1000-fold dilution): 10 mM), the “NF-kB SEAP reporter activity” value in the experiment on RAW-Dual [2] (agonist: LPS (TLR4) 0.1 ug/mL) was determined as 1.19; with RAW-Dual [2] (setting [5]) it was 0.999; in the experiment with RAW-Dual [2] (setting [6]), 1.09; in the experiment on RAW-Dual [2] (setting [7]), 1.13.
Turning to `O=C(Oc1cc(S(=O)(=O)c2ccccc2)ccc1[N+](=O)[O-])c1ccc(Cl)cc1`, the “NF-kB SEAP reporter activity” value amounted to 1.32 in the experiment with RAW-Dual [1] (setting [8]) and 2.59 in the experiment with RAW-Dual [1] (setting [4]).
In the case of `O=C(Oc1cc(S(=O)(=O)c2ccccc2)ccc1[N+](=O)[O-])c1ccc(Cl)cc1` (library stock concentration (final ~1000-fold dilution): 10 mM), the “NF-kB SEAP reporter activity” value with RAW-Dual [2] (agonist: LPS (TLR4) 0.1 ug/mL) is 5.2; with RAW-Dual [2] (setting [5]) it was 2.09; in the experiment with RAW-Dual [2] (setting [6]) it was 1.03; in the experiment on RAW-Dual [2] (setting [7]) it was 1.81.
